Assay results taken from PubChem BioAssay (NCATS).
Results filed as inconclusive are left out. Where a call stands in place of a potency, no number is given. Activity calls are given as the source filed them. Calls follow the shape of the dose curve; as a rule, active = well fitted inhibition curve with a large enough effect; inconclusive = small, poorly fitted or top-dose-only effect; inactive = no such curve, though single readings can be large or run the other way.

tested on: Zika virus NS2B-NS3 protease (unlinked complex); test: Primary screen GU Rhodamine qHTS for Zika virus inhibitors: Unlinked NS2B-NS3 protease assay (AID 1347159); conditions: Recombinant ZIKV NS2B-NS3 protease, Rhodamine110 substrate fluorescence; series mostly up to 107 µM; also: nearly all actives have a fitted effect of over 60% in size
How it was run: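 Enzyme 25 nM in Tris-HCl pH 8.0 + 0.01% Tween 20; compounds up to 114 microM, 15 min RT dark; + Rhod110 substrate 1.5 microM; read t0 and 15 min; delta fluorescence → % inhibition → 4-parameter Hill fit.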
Potency is read from the fitted curve at half-maximal effect.

Question: Which Potency does the source give for `CCOc1ccc(S(=O)(=O)n2c(C)nc3ccccc32)cc1` here?
Answer: inactive

Question: Which Potency does the source give for `CCN(CC)CCN(Cc1ccc(-c2ccc(C(F)(F)F)cc2)cc1)C(=O)Cn1c(SCc2ccc(F)cc2)nc(=O)c2c1CCC2` here?
Answer: inactive

Question: How did the Potency turn out when `NC(=O)[C@H](O[C@@H]1O[C@H](CO)[C@@H](O)[C@H](O)[C@H]1O)c1ccccc1` was run?
Answer: inactive

Question: Which Potency does the source give for `CC(=O)OC1C[C@@]2(C)[C@@H](CC[C@@H](C)[C@]23Cc2c(O)cc4c(c2O3)CNC4=O)C(C)(C)[C@@H]1O` (some centres undefined) here?
Answer: inactive

Question: How did the Potency turn out when `C[C@@]1(O)[C@H](O)[C@@H](CO)O[C@H]1n1ccc(N)nc1=O` was run?
Answer: inactive

Question: Which Potency does the source give for `CC(c1ncncc1F)C(O)(Cn1cncn1)c1ccc(F)cc1F` (centres undefined) here?
Answer: inactive

Question: For `Cc1cc(C(=O)N2CCCCc3ccccc32)ccc1CNC(=O)N1CCC[C@H]1C(=O)N(C)C`, which Potency is on record?
Answer: inactive

Question: `CC(C(O)/C=C/C(C)(C)O)C1CCC2(C)C3C(=O)C=C4C(CCC(O)C4(C)C)C3(C)CCC12C` (centres undefined) was tested. Which Potency did it give?
Answer: inactive

Question: `C=C1C(=O)OC2C1CCC(=C)C1CC(OC(C)=O)C(=C)C12` (centres undefined) was tested. Which Potency did it give?
Answer: 31.6 µM (active)

Question: With `COC(=O)C1(C)CCC2(C(=O)O)CCC3(C)C(=CCC4C5(C)CC(O)C(OC6OCC(O)C(O)C6O)C(C)(CO)C5CCC43C)C2C1` (centres undefined) as the compound, how does the Potency read?
Answer: inactive

Question: For `Cc1cc(Cl)ccc1COc1ccnn1-c1cc(C(=O)O)ccn1`, which Potency is on record?
Answer: inactive

Question: Which Potency does the source give for `COC1C(=O)CCC2(CO2)C1(O)C1(C)OC1CC=C(C)C` (centres undefined) here?
Answer: 44.7 µM (active)

Question: `CC(=O)O[C@@H]1[C@@H](CO)O[C@@](CO)(O[C@H]2O[C@H](COC(=O)/C=C/c3ccccc3)[C@@H](O)[C@H](O)[C@H]2O)[C@H]1O` was tested. Which Potency did it give?
Answer: inactive

Question: For `OCC(CO[C@@H]1O[C@H](CO)[C@@H](O)[C@H](O)[C@H]1O)c1ccc2c(c1)OCO2` (some centres undefined), which Potency is on record?
Answer: inactive

Question: How did the Potency turn out when `C/C1=C\CCC(C)CCO[C@@H]2O[C@H](CO[C@@H]3OC[C@H](O)[C@H](O)[C@H]3OC1=O)[C@@H](O)[C@H](O)[C@H]2O` (some centres undefined) was run?
Answer: 31.6 µM (active)

Question: `Cc1ccc(C)c(OCCn2cc(C(=O)O)c3ccccc32)c1` was tested. Which Potency did it give?
Answer: 39.8 µM (active)

Question: For `CC1(O)CCCC2(C)C1CCC13CC(CO)C(CCC12)C3` (centres undefined), which Potency is on record?
Answer: inactive

Question: `CC1(C)[C@@H](O)CC[C@]2(C)[C@H]3CC=C4[C@@H]5C[C@](C)(C(=O)O)CC[C@]5(C)CC[C@@]4(C)[C@]3(C)CC[C@@H]12` was tested. Which Potency did it give?
Answer: 7.08 µM (active)

Question: Which Potency does the source give for `CC1=C2C(O)C(=O)OC(c3ccoc3)C2(C)CCC1O` (centres undefined) here?
Answer: inactive

Question: With `COc1ccc(C(=O)Nc2ncc(-c3ccc(C(=O)O)cc3)s2)cc1` as the compound, how does the Potency read?
Answer: 28.2 µM (active)

Question: With `CS(=O)(=O)c1ccc([C@H](CC2CCCC2)C(=O)Nc2nccs2)cc1` as the compound, how does the Potency read?
Answer: inactive

Question: For `CCCC1(c2ccccc2)NC(=O)N(CC(=O)N(C)Cc2c(F)cccc2Cl)C1=O` (centres undefined), which Potency is on record?
Answer: inactive

Question: For `Cc1ccccc1C#Cc1ccc(CCC(=O)O)cc1`, which Potency is on record?
Answer: 14.1 µM (active)

Question: How did the Potency turn out when `C=C1CCC2C(C)(C)C(O)CCC2(C)C1CCC(C)CCO` (centres undefined) was run?
Answer: 7.08 µM (active)

Question: With `C[C@@H]1CCN(C(=O)N2CCCC2)C[C@@H]1N(C)c1ncnc2[nH]ccc12` as the compound, how does the Potency read?
Answer: inactive

Question: `C=C1C(=O)OC2CC(C)=C(C(C)CCCO)C(O)C12` (centres undefined) was tested. Which Potency did it give?
Answer: 20 µM (active)

Question: Which Potency does the source give for `CC1COC2(OC3CC4C5CC(O[C@@H]6O[C@H](C)[C@@H](O[C@@H]7O[C@@H](C)[C@H](O)[C@@H](O)[C@H]7O)[C@H](O)[C@H]6O)C6CC(O)CCC6(C)C5CCC4(C)C3C2C)C(O)C1` (some centres undefined) here?
Answer: inactive

Question: How did the Potency turn out when `C/C(=C\C=C\C(C)C1CCC2(C)C3CCC4C(C)(C)C(=O)CCC45CC35CCC12C)C(=O)O` (centres undefined) was run?
Answer: 4.47 µM (active)

Question: With `CO[C@H]1C[C@@H]2CC[C@@H](C)[C@@](O)(O2)C(=O)C(=O)N2CCCC[C@H]2C(=O)O[C@H]([C@H](C)C[C@@H]2CC[C@H](n3cnnn3)[C@H](OC)C2)CC(=O)[C@H](C)/C=C(\C)[C@@H](O)[C@@H](OC)C(=O)[C@H](C)C[C@H](C)/C=C/C=C/C=C/1C` as the compound, how does the Potency read?
Answer: inactive

Question: `CCC(C)/C=C(C)/C=C/c1cc2c(cn1)C(=O)C(C)(OC(C)=O)C(O)=C2Cl` (centres undefined) was tested. Which Potency did it give?
Answer: 10 µM (active)

Question: Which Potency does the source give for `Nc1nccn2c(C3CCC(C(=O)O)CC3)nc(-c3cc4cccc(Cl)c4[nH]3)c12` (centres undefined) here?
Answer: 25.1 µM (active)

Question: Which Potency does the source give for `O=C(O)CC1CCC(c2ccc(-c3ccc4nc(C(=O)NCc5ccc(OC(F)(F)F)cc5)cn4c3)cc2)CC1` (centres undefined) here?
Answer: 2.51 µM (active)

Question: For `C/C=C/C=C/C=C/C(=O)OC1C=C(C=O)C(O)(C(=O)O)C2(C)CCCC(C)(C)C12` (centres undefined), which Potency is on record?
Answer: 8.91 µM (active)

Question: How did the Potency turn out when `CC(=O)O[C@@H]1[C@@H](O)[C@H](O[C@H]2CC[C@]34C[C@]35CC[C@]3(C)[C@@H]([C@@]6(C)CC[C@@H](C(C)(C)O)O6)[C@@H](O)C[C@@]3(C)[C@@H]5C[C@H](O[C@@H]3O[C@H](CO)[C@@H](O)[C@H](O)[C@H]3O)[C@H]4C2(C)C)OC[C@H]1O` was run?
Answer: inactive
